{
  "source": "PubChem BioAssay AID493056",
  "about": "(National Center for Advancing Translational Sciences (NCATS), 2011)",
  "note": "“And” between values parts separate entries of the source, which are not always exact repeats. Identical values can stand only once. Screen size: about 360,000 compounds; about 2,400 (0.67%) were called active. No stated cut-off is given here; in the data, active means enhancement above about 30%; inactive means the rest. The list comes from a sample in which actives are over-represented; it also holds similar structures and randomly drawn compounds. More than one record can exist for a structure, and the calls need not agree.",
  "data": [
    {"target": "Thyrotropin-releasing hormone receptor (Homo sapiens) (UniProt P34981)", "sequence (P34981 whole entry, looked up)": "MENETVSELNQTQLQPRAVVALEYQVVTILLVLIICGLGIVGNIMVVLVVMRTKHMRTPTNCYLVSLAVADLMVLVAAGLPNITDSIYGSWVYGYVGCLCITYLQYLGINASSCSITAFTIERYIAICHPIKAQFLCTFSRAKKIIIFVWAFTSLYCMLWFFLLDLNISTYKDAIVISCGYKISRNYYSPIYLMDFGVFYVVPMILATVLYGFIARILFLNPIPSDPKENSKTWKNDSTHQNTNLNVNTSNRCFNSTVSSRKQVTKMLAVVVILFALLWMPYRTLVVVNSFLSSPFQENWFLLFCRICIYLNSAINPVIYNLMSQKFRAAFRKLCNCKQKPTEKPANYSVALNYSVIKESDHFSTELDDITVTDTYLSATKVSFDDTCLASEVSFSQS", "test": "qHTS for Small Molecule Agonists and Allosteric Enhancers of Human TRH Receptor: Primary Screen for Enhancers; further: 0% is about no effect", "settings": "TRHR cells, fluo-8 calcium fluorescence, EC20 TRH enhancement; at 2 µM; stronger effect = higher value", "procedure,_shortened": "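TRHR-expressing cells loaded with fluo-8 calcium dye were read kinetically (ex 480/em 530) during compound addition, then stimulated with an EC20 of TRH (10 nM final). Enhancement of the Gq-mediated intracellular calcium response was scored.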", "values": [
      {"compound": "CCOc1ccc(CNC(=O)c2cc(=O)[nH]c3ccc(S(=O)(=O)N4CCCCC4)cc23)cc1", "enhancement": "5.17% (inactive)"},
      {"compound": "CCCCNC(=O)C1CCCN(c2nnc(C)c3c(C)n(-c4ccc(Cl)cc4)nc23)C1", "note": "(configuration not stated)", "enhancement": "-2.23% (inactive)"},
      {"compound": "O=S(=O)(c1ccc2c(c1)OCCO2)N1CCN(S(=O)(=O)c2cc(F)ccc2F)CC1", "enhancement": "6.77% (inactive)"},
      {"compound": "CCOC(=O)C1=C(O)/C(=C/c2cc(C)n(-c3ccccc3)c2C)N=C1C", "enhancement": "43.5% (active)"},
      {"compound": "Cc1ccc(C(=O)Nc2c(C(=O)NC(C)(C)C)oc3ccccc23)cc1", "enhancement": "6.66% (inactive)"},
      {"compound": "Cc1nc(N=C(N)N)nc2c(C)cccc12", "enhancement": "10.2% (inactive)"},
      {"compound": "CC1COc2ccccc2N1S(=O)(=O)c1ccccc1", "note": "(configuration not stated)", "enhancement": "-5.39% (inactive)"},
      {"compound": "CCc1ccc(NC(=O)N2CCN(C(=O)c3nsc4ccccc34)CC2)cc1", "enhancement": "-4.71% (inactive)"},
      {"compound": "COc1ccc(CNC(=O)c2cc3cccc(OC)c3oc2=O)cc1", "enhancement": "5.25% (inactive)"},
      {"compound": "COc1ccc2nc(SCC(=O)Nc3c(C)cc(C)cc3C)[nH]c2c1", "enhancement": "0.227% (inactive)"},
      {"compound": "N#Cc1ncc(C(F)(F)F)cc1Oc1cccnc1", "enhancement": "-3.06% (inactive)"},
      {"compound": "CC(Sc1nnc(CNC(=O)c2ccccc2F)n1C)C(=O)Nc1nccs1", "note": "(configuration not stated)", "enhancement": "-1.71% (inactive)"},
      {"compound": "O=C(NCc1ccccc1)C1CCCN(S(=O)(=O)c2cccs2)C1", "note": "(configuration not stated)", "enhancement": "4.34% (inactive)"},
      {"compound": "CN(C)S(=O)(=O)c1cccc(NC(=S)NCc2ccc3c(c2)OCO3)c1", "enhancement": "34% (active)"},
      {"compound": "CN(C)c1ccc(Nc2c3c4c(cccc4n(C)c2=O)C(=O)c2ccccc2-3)cc1", "enhancement": "30.8% (active)"},
      {"compound": "Cc1cc(NS(=O)(=O)c2ccc(NC(=O)c3ccccc3C)cc2)nc(C)n1", "enhancement": "10.7% (inactive)"},
      {"compound": "CCOC(=O)N1CCC(NC(=O)c2cnn(-c3cccc(C)c3)c2C2CCN(C(=O)OC(C)(C)C)CC2)CC1", "enhancement": "5.75% (inactive)"},
      {"compound": "CCn1c(SCC(=O)Nc2nccs2)nnc1-c1ccncc1", "enhancement": "1.36% (inactive)"},
      {"compound": "O=C1COc2ccc(C(=O)COC(=O)c3cccnc3Cl)cc2N1", "enhancement": "-8.83% (inactive)"},
      {"compound": "Cc1cc(N)n2nc(-c3ccc(C(C)(C)C)cc3)cc2n1", "enhancement": "1.1% (inactive)"},
      {"compound": "CC(CCCc1ccccc1)NC(=O)c1nn(-c2ccc(Cl)cc2)nc1CO", "note": "(configuration not stated)", "enhancement": "-3.71% (inactive)"},
      {"compound": "Cc1oc(-c2ccccc2F)nc1CN1CCC(C(=O)NCCc2ccc(Cl)cc2)CC1", "enhancement": "31.8% (active)"},
      {"compound": "CCOc1ccc(-c2cc3nc(C4CCN(C(=O)OC(C)(C)C)CC4)c(C(=O)Nc4cccc(CC)c4)cn3n2)cc1", "enhancement": "12.9% (inactive)"},
      {"compound": "CCCCN(C(=O)C(CCSC)N1C(=O)c2ccccc2C1=O)c1c(N)n(CCC)c(=O)[nH]c1=O", "note": "(configuration not stated)", "enhancement": "-0.146% (inactive)"},
      {"compound": "COc1ccc(Cl)cc1NC(=O)CCn1c(=O)c2cccn2c2ccccc21", "enhancement": "1.46% (inactive)"},
      {"compound": "O=C(Nc1ncccn1)c1cccs1", "enhancement": "35.8% (active)"},
      {"compound": "CCN1CCN(Cc2c(O)ccc3oc(C)c(C(=O)Nc4ccc(C)cc4C)c23)CC1", "enhancement": "4.91% (inactive)"},
      {"compound": "CCOC(=O)c1ccc(-n2c(CCC(=O)O)ccc2-c2ccccc2)cc1", "enhancement": "-12.3% (inactive) and 10.9% (inactive)"},
      {"compound": "CSCCC(C(=O)NC1=NCCS1)N1C(=O)c2ccccc2C1=O", "note": "(configuration not stated)", "enhancement": "33.2% (active)"},
      {"compound": "COc1ccc2c(c1)Cc1sc(NC(=O)c3ccccc3Br)nc1-2", "enhancement": "4.8% (inactive)"},
      {"compound": "CCn1c(CN2CCC(C)CC2)nc2cc(NC(=O)c3ccccc3[N+](=O)[O-])ccc21", "enhancement": "3.72% (inactive)"},
      {"compound": "CSc1ccc(S(=O)(=O)N2CCC(C(=O)NCc3ccncc3)CC2)cc1", "enhancement": "0.598% (inactive)"},
      {"compound": "CCS(=O)(=O)c1nc(S(=O)(=O)c2ccc(C)cc2)c(NCc2ccc(Cl)cc2)s1", "enhancement": "0.719% (inactive)"},
      {"compound": "COc1cccc(C(=O)NC2CCN(C#N)CC2)c1", "enhancement": "-0.807% (inactive)"},
      {"compound": "COc1cc(OC)c(NC(=O)c2c3c(nn2C)-c2ccccc2SC3)cc1Cl", "enhancement": "2.77% (inactive)"},
      {"compound": "O=C(CC1SC(N2CCCC2)=NC1=O)Nc1ccc(C(=O)NCCc2ccc(F)cc2)cc1", "note": "(configuration not stated)", "enhancement": "33.4% (active)"},
      {"compound": "Cc1ccc(NC(=O)CN2c3ccccc3S(=O)(=O)c3ccccc32)cc1F", "enhancement": "10.5% (inactive)"},
      {"compound": "Cc1ccc(Nc2c(-c3ccc(N(C)C)cc3)nc3nc[nH]n23)cc1", "enhancement": "1.88% (inactive)"},
      {"compound": "COc1ccc2c(CNCCc3ccccc3C)c(C(=O)O)n(Cc3ccccc3C)c2c1", "enhancement": "-16.3% (inactive)"},
      {"compound": "Cc1ccc(-n2nc(CO)c(C(=O)NCCc3ccccc3)n2)cc1", "enhancement": "-1.1% (inactive)"},
      {"compound": "O=C(COc1ccccc1Cl)N1CCCCCCC1", "enhancement": "-0.869% (inactive)"},
      {"compound": "CCc1ccc(-n2nc(C)c3c(C)cc(=O)n(CC(=O)Nc4ccc(F)cc4C)c32)cc1", "enhancement": "6.58% (inactive)"},
      {"compound": "C[C@H](NC(=O)NCCc1ccccc1)C(=O)O", "enhancement": "33.9% (active)"},
      {"compound": "CC(=O)c1cc(NC(=O)c2ccccc2)c(=O)oc1/C=C/N(C)C", "enhancement": "31.6% (active)"},
      {"compound": "Cc1ccc(-c2nc(SCc3ccc(Br)cc3)n3[nH]c(=O)cc3n2)cc1", "enhancement": "-0.363% (inactive)"},
      {"compound": "CCC(C)NC(=O)c1ccc(NC(=O)CC2SC(N3CCCCC3)=NC2=O)cc1", "note": "(configuration not stated)", "enhancement": "-8.07% (inactive)"},
      {"compound": "Cc1csc2nc(COc3ccc(NC(=O)COc4ccccc4)cc3)cc(=O)n12", "enhancement": "-0.546% (inactive)"},
      {"compound": "CCOc1ccc(N(CC)C(=O)c2noc3c2COc2ccc(C)cc2-3)cc1", "enhancement": "-7.18% (inactive)"},
      {"compound": "COc1ccccc1-c1cc2nc(C)c(CCC(=O)O)c(C)n2n1", "enhancement": "5.74% (inactive)"},
      {"compound": "CCc1ccc(NC(=O)c2cc3c(=O)n(Cc4cccnc4)ccc3nc2C)cc1", "enhancement": "3.22% (inactive)"},
      {"compound": "CCN1CCC(N(Cc2ccc(F)cc2)C(=O)Nc2cc(C)ccc2C)CC1", "enhancement": "10% (inactive)"},
      {"compound": "COc1cccc(NC(=O)CSC2=Nc3ccccc3C3=NC(CC(=O)NC4CCCCC4)C(=O)N23)c1", "note": "(configuration not stated)", "enhancement": "-3.86% (inactive)"},
      {"compound": "S=C(Nc1ccc(Br)cc1Cl)NC1CCN(Cc2ccccc2)CC1", "enhancement": "1.92% (inactive)"},
      {"compound": "O=C(COC(=O)C12CC3CC(CC(C3)C1)C2)NCc1ccco1", "enhancement": "-2.58% (inactive) and 33.9% (active)"},
      {"compound": "CC(=O)N1CCN(CC(=O)Nc2ccc(C)c(F)c2)CC1", "enhancement": "47.8% (active)"},
      {"compound": "CC(C)(C)OC(=O)N1CCC(c2c(C(=O)NCc3ccccn3)cnn2-c2ccc(F)cc2)CC1", "enhancement": "0.916% (inactive)"},
      {"compound": "Cc1ccc(Cl)cc1N1CCN(C(=O)C2CCC(CNS(=O)(=O)c3cccs3)CC2)CC1", "note": "(configuration not stated)", "enhancement": "4.4% (inactive)"}
    ]}
  ]
}
